According to ChEMBL document CHEMBL2218924, “A broad activity screen in support of a chemogenomic map for kinase signalling research and drug discovery” (Biochem J, 2013):

Key:
[1] = biological target: Tyrosine-protein kinase SYK (Homo sapiens) (UniProt P43405); settings: at 10 µM
[2] = biological target: T1, Mitogen-activated protein kinase kinase kinase 7 (Homo sapiens) (UniProt O43318); settings: at 1 µM
T1 sequence (whole entry): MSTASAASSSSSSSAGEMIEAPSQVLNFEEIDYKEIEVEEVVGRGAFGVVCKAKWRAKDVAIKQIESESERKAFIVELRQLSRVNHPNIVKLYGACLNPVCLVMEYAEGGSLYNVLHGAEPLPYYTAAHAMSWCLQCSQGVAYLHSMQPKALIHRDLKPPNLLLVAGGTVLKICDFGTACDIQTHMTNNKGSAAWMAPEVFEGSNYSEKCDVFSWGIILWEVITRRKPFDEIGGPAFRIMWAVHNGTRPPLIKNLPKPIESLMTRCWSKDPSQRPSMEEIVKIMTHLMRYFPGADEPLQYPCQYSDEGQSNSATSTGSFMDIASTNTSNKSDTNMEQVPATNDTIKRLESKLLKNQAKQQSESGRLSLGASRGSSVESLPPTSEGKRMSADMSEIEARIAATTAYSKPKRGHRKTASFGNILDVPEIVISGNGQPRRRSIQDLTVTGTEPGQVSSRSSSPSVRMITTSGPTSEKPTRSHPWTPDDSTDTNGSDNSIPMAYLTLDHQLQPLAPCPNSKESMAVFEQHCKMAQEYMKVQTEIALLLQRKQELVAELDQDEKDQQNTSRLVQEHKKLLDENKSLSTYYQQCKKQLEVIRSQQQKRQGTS

[3] = biological target: T1, Mitogen-activated protein kinase kinase kinase 7 (Homo sapiens); settings: at 10 µM
[4] = biological target: T2, Serine/threonine-protein kinase TAO1 (Homo sapiens) (UniProt Q7L7X3); settings: at 1 µM
T2 sequence (whole entry): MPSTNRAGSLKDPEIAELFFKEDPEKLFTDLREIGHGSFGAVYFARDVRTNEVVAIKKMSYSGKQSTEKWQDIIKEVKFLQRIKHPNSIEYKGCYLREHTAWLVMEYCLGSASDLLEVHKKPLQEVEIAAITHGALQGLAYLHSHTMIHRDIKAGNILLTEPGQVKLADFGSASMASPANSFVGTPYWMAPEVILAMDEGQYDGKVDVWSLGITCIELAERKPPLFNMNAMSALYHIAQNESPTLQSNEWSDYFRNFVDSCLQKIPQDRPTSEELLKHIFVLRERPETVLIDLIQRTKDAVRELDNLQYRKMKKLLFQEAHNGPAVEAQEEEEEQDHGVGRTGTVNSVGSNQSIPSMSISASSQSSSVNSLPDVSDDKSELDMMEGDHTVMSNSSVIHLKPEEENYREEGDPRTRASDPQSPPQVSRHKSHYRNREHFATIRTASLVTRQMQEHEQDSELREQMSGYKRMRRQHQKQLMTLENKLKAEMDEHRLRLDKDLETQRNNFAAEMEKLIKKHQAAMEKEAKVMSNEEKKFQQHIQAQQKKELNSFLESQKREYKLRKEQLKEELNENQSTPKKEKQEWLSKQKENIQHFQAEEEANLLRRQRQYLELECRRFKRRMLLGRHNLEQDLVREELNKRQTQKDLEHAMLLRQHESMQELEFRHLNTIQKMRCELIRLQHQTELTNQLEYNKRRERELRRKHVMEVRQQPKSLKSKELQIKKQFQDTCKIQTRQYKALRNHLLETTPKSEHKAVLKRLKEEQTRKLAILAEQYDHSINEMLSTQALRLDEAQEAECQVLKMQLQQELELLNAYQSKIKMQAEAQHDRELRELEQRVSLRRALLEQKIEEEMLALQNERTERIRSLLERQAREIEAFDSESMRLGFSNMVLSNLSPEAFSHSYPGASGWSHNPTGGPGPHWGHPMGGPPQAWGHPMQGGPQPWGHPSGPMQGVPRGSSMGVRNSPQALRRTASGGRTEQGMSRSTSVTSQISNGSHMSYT

[5] = biological target: T2, Serine/threonine-protein kinase TAO1 (Homo sapiens); settings: at 10 µM
[6] = biological target: T3, Serine/threonine-protein kinase TAO3 (Homo sapiens) (UniProt Q9H2K8); settings: at 1 µM
T3 sequence (whole entry): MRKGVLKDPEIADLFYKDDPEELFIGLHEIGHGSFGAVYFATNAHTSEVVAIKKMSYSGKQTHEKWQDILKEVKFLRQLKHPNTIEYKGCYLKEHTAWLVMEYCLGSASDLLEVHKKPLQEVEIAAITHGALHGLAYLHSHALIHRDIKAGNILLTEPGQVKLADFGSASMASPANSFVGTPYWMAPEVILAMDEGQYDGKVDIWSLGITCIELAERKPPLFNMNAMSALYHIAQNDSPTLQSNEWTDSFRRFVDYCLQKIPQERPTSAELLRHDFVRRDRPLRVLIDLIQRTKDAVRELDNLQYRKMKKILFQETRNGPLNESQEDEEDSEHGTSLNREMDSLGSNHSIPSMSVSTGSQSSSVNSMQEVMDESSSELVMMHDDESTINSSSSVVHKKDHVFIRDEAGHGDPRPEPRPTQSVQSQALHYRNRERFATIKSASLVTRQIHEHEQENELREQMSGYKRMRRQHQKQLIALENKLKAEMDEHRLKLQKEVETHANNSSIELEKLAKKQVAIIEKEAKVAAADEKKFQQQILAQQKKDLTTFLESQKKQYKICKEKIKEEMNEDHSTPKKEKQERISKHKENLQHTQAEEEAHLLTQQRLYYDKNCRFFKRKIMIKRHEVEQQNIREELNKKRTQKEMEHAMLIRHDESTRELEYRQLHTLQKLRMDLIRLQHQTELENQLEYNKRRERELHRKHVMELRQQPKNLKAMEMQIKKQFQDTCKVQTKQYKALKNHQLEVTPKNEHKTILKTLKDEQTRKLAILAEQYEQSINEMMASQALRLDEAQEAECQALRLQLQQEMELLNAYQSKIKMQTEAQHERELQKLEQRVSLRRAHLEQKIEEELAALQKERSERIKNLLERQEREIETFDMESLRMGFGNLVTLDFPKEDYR

[7] = biological target: T3, Serine/threonine-protein kinase TAO3 (Homo sapiens); settings: at 10 µM
[8] = biological target: T4, Serine/threonine-protein kinase TBK1 (Homo sapiens) (UniProt Q9UHD2); settings: at 1 µM
T4 sequence (whole entry): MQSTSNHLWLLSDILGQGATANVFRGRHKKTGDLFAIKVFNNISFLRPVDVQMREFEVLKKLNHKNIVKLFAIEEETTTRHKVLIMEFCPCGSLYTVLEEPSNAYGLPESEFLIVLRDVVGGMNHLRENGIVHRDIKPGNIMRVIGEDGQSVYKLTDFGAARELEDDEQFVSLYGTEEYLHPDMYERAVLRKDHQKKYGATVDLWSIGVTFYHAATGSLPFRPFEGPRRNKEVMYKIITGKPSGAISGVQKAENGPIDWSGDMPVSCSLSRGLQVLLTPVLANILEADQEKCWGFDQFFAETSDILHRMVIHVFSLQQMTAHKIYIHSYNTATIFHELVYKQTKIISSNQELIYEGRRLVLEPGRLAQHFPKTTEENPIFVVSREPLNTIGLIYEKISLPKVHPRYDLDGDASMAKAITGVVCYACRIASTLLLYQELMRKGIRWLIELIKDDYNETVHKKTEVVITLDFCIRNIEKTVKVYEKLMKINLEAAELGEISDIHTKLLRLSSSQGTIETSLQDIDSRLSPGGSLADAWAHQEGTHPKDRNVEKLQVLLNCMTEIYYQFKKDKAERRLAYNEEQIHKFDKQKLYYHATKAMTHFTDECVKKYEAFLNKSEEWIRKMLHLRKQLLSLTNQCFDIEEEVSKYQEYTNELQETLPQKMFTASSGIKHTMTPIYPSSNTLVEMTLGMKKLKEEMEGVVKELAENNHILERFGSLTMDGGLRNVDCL

[9] = biological target: T4, Serine/threonine-protein kinase TBK1 (Homo sapiens); settings: at 10 µM
[10] = biological target: T5, TGF-beta receptor type-1 (Homo sapiens) (UniProt P36897); settings: at 1 µM
T5 sequence (whole entry): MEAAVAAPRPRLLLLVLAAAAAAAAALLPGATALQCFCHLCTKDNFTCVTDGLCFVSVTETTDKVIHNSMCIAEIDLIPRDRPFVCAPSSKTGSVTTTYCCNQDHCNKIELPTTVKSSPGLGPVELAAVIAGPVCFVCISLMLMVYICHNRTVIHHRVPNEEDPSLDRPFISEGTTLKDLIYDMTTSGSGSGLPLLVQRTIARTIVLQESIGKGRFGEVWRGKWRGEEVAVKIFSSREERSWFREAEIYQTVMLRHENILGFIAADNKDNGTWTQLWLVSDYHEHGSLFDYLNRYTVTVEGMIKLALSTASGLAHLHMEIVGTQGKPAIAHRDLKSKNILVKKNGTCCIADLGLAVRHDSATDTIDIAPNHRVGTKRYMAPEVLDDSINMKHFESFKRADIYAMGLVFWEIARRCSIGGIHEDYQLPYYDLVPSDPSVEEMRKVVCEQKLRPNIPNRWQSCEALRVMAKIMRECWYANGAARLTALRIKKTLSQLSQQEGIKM

[11] = biological target: T5, TGF-beta receptor type-1 (Homo sapiens); settings: at 10 µM
[12] = biological target: T6, Inhibitor of nuclear factor kappa-B kinase subunit alpha (Homo sapiens) (UniProt O15111); settings: at 1 µM
T6 sequence (whole entry): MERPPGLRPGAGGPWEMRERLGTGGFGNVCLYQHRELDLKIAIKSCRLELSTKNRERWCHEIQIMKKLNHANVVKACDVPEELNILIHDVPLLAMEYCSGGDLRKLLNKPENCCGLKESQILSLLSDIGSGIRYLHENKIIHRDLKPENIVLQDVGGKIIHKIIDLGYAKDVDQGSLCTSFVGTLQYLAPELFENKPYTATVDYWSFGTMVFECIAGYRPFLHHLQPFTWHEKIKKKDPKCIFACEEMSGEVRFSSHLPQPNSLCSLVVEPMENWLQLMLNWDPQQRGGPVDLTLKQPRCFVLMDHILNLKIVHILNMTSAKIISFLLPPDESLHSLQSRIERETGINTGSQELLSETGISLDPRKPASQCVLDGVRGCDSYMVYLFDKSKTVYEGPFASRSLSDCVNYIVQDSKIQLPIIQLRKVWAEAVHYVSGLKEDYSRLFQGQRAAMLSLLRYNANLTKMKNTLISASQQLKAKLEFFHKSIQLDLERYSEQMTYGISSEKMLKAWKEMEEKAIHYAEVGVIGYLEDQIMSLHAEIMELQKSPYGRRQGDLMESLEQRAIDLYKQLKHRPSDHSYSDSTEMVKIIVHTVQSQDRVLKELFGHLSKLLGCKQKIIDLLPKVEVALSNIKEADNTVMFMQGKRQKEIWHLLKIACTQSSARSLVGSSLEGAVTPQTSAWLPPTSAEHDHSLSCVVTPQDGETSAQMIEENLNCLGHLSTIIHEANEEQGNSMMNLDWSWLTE

Cc1cncc2cccc(S(=O)(=O)N3CCCN(C(=O)CN)C[C@H]3C)c12
residual activity [1]: 85%
residual activity [2]: 88%
residual activity [3]: 83%
residual activity [4]: 81%
residual activity [5]: 28%
residual activity [6]: 93%
residual activity [7]: 65%
residual activity [8]: 68%
residual activity [9]: 55%
residual activity [10]: 78%
residual activity [11]: 86%
residual activity [12]: 93%
